# Screening data as filed in PubChem BioAssay.
# LASV entry inh – qHTS for Inhibitors of binding or entry into cells for Lassa Virus; 18,000 tested, 4.1% active; AID 720533, 2013; Lassa virus pseudotyped entry inhibition, cell-based qHTS; Potency, µM (series often up to 49.2 µM), inactives show at the top dose activity change, negative = inhibition, actives largely listed as inhibitors
# Marburg entry – qHTS for Inhibitors of binding or entry into cells for Marburg Virus; Marburg virus pseudotype entry/binding inhibition, cell-based; Potency, µM (highest dose often 49.2 µM), for inactives: at the highest dose activity change, negative = inhibition, most hits filed as inhibitors; 18,000 tested, 6.5% active
# * marks the source's active call; other numbers are inactive results; ? = inconclusive; . = not tested or not shown; [ ] = remark or other dose. Most compounds without a hit are left out; they make up all but 7.1% or so of the library. The call rests on the fitted dose curve; tested in HEK293 cells. On the % scale 0 is the no-effect control and ±100 the full control effect; potency means the concentration at half of the fitted maximal effect.
SMILES,LASV entry inh,Marburg entry
C=C[C@@H](C)[C@@H](OP1(=O)O[C@@H](C=C)C[C@H](C=C)O1)[C@H](C)CO[Si](C)(C)C(C)(C)C (stereo not given in full),5%,?
CN(CCc1ccc(Cl)c(Cl)c1)[C@H]1CCCC[C@H]1N1CCCC1,18µM*,6.3µM*
COCOCCn1cc(CN2CCS(=O)(=O)N(Cc3ccc(-c4ccc(F)cc4)cc3)C(C)C2=O)nn1 (stereo not given),-17%,24%
Cc1ccc2c(-c3ccnc(Nc4ccccc4)n3)c(-c3ccc(F)cc3)nn2n1,?,3.5µM*
CCN1C(=O)NC(c2cccc(C(F)(F)F)c2)C(C(=O)OC)=C1C (stereo not given),-4%[8.59 µM],23%[8.59 µM]
COCCN1C(=O)NC(c2cccc(F)c2)C(C(C)=O)=C1C (stereo not given),5%[8.59 µM],-6%[8.59 µM]
O[C@H]1C[C@H](c2ccccc2)N(Cc2cccs2)C[C@H]1n1cc(-c2ccc(F)cc2)nn1,-6%,?
COC(=O)C1=C(C(=O)OC)[C@@H]2N(C)c3ccccc3[C@@]23C[C@@H](C(=O)OC)N(C(=O)NC2CCCC2)C3=N1,14%[8.59 µM],?
C#CCCCON=C1C[C@@H](O)[C@H](O)[C@H]2[C@@H]3C(=O)N(C[C@@H]4CCCO4)C(=O)[C@@H]3CC[C@@H]12,26%[8.59 µM],3%[8.59 µM]
O=C(C=Cc1ccccc1)Nc1cccc(C(=O)NCCCCc2ccccc2)c1,9%,?
COc1ccc([C@]23Cc4cc(C#N)ccc4[C@H](O2)c2c(c4ccc(OC)cc4oc2=O)O3)cc1,27%[8.59 µM],?
CN(CCc1ccc(Cl)c(Cl)c1)[C@@H]1CCCC[C@@H]1N1CCCC1,?,7.9µM*
C=CCOC(=O)C(C(C)=O)[C@@H](NC(=O)OC)c1ccc(Cl)cc1 (stereo not given in full),-4%[8.59 µM],-10%[8.59 µM]
OCc1cc([C@@H](O)CNCCCCCCOCCCCc2ccccc2)ccc1O,?,13µM*
Cc1cc(C(=O)Nc2cccc(-c3nc(CNC(=O)c4ccccc4C(F)(F)F)c(C)o3)c2)c(C)o1,?,-28%
COc1cccc(Nc2nccc(-c3cnn4ncccc34)n2)c1,?,0.32µM*
C=CC(=O)N1[C@H](C(=O)OCC)CSCCS1(=O)=O,5%,-8%
CCCCC/C=C\C/C=C\C/C=C\C/C=C\CCCC(=O)NCc1ccc(O)c(OC)c1,7.9µM*,?
CN1CCCC(CN2c3ccccc3Sc3ccccc32)C1 (stereo not given),28µM*,11µM*
Cc1ccc(O)c2ncccc12,12%,33%
CCN(CC)CCCCN1c2ccccc2Oc2ccc(Cl)cc21,?,6.3µM*
O=Nc1ccc(O)c2ncccc12,2.5µM*,4µM*
OC1(c2ccc(Cl)cc2)CCN(Cc2c[nH]c3ccccc23)CC1,?,8.9µM*
NC(N)=NCCNS(=O)(=O)c1cccc2cnccc12,15%,5%
CNC(=O)c1cccc(C#Cc2cncnc2Nc2ccc(OCc3cccc(F)c3)c(Cl)c2)c1,.,2.5µM*
SMILES,LASV entry inh,Marburg entry
COC1=C[C@H](C(=O)NCCNC(C)=O)[C@@]2(C)Cc3ccccc3[C@@H]2CC1=O,.,-20%[8.59 µM]
Cc1ccc(S(=O)(=O)N2CCC(=O)N([C@H](COCc3cccc(C(F)(F)F)c3)Cc3ccccc3)CC2)cc1,?,11µM*
O=C1OC2(CCCCC2)CC2=C1[C@H]1O[C@](CCCCN3C(=O)c4ccccc4C3=O)(Cc3ccccc31)O2,-21%[8.59 µM],?
C[C@H]1[C@@H](c2ccccc2)Oc2c(Cl)cccc2S(=O)(=O)N1Cc1cccc(Cl)c1,-28%,?
O=C1[C@@H]2[C@@H](C(=O)N1CC(O)COCc1ccccc1)[C@H]1C=C[C@@H]2C1 (stereo not given in full),-22%,7%
CC(C)(C)NC[C@H](O)COc1cccc2[nH]c(C#N)cc12,-3%,-13%
COc1ccc2[nH]c3c(c2c1)CCN=C3C,5%[17.8 µM],?
C[C@H]1CCCC(=O)N[C@@H](c2ccccc2)[C@@H](C)CCCC(=O)N[C@@H]1c1ccccc1,17%[8.59 µM],29%[8.59 µM]
O=C(O)c1cccnc1Nc1cccc(C(F)(F)F)c1,21%,28%
CC1(C)C(=O)C=C[C@@]2(C)C1C=C[C@@]1(C)C2CC[C@@]2(C)C(c3ccoc3)OC(=O)C3OC312 (stereo not given in full),?,7.9µM*
CC1OC(O[C@@H]2C(O)CC(O[C@@H]3C(O)C[C@@H](OC4CC[C@]5(C)[C@H](CC[C@H]6[C@@H]5CC[C@]5(C)C(C7=CC(=O)OC7)C(O)C[C@@]65O)C4)OC3C)OC2C)CC(O)C1O (stereo not given in full),5µM*,0.63µM*
CC(C)ON(C(C(=O)NO)C(C)C)S(=O)(=O)c1ccc(-c2ccccc2)cc1 (stereo not given),6.3µM*,6.3µM*
CC(=O)C1=C(C)N(Cc2ccccc2)C(=O)NC1CCc1ccccc1 (stereo not given),.,14%[8.59 µM]
COC(=O)C(C(C)=O)[C@@H](NC(=O)NCc1ccccc1)c1ccccc1 (stereo not given in full),15%[8.59 µM],25%[8.59 µM]
COC(=O)C1=C(C(=O)OC)[C@@H]2N(C)c3ccccc3[C@@]23CCC(=O)N(Cc2ccc(OC)cc2)C3=N1,1%[8.59 µM],-9%[8.59 µM]
CN1C(=O)CC(=O)N(c2ccccc2)c2cc(Cl)ccc21,-11%,-10%
CN(Cc1cnc2nc(N)nc(N)c2n1)c1ccc(C(=O)N[C@H](CCC(=O)O)C(=O)O)cc1,-12%[17.8 µM],32µM*
COc1ccc(-c2cc3c(N)ncnc3o2)cc1,55%,91%
CCN1CCC(C(=O)Nc2n[nH]c3nnc(-c4cccc(F)c4F)cc23)CC1,.,-42%
CC(C)(C)NC[C@@H](O)COc1cccc2[nH]c(C#N)cc12,-3%,2%
CCOC(=O)OC[C@H]1O[C@H](C#Cc2ccc(F)cc2F)C=C[C@H]1OC(=O)OCC,1%[8.59 µM],-15%[8.59 µM]
CS(=O)(=O)CCNCc1nc(-c2ccc3ncnc(Nc4ccc(OCc5cccc(F)c5)c(Cl)c4)c3c2)cs1,-7%,-15%
NC(=O)c1cc(-c2ccc(F)cc2)cc(-c2ccncc2)c1N,-26%,?
C=CCOC(=O)N[C@H](C(C(=O)OC)=C(C)NCc1ccccc1)c1ccc2c(c1)OCO2,-12%[8.59 µM],?
COc1ccc2[nH]cc(CCN(C)C)c2c1,1%,-13%
SMILES,LASV entry inh,Marburg entry
CC(C)CCOC(=O)c1ccc(N(C)C)cc1,8%,8%
CCCCOc1cc(C(=O)OCCN(CC)CC)ccc1N,-15%[17.8 µM],-16%[17.8 µM]
CN1CCCN([C@@H](c2ccccc2)c2ccc(Cl)cc2)CC1,-11%[17.8 µM],11µM*
O=C(NN=C1C[C@@H](O)[C@H](O)[C@H]2[C@@H]3C(=O)N(C4CCCCC4)C(=O)[C@@H]3CC[C@@H]12)OCc1ccccc1,-16%[8.59 µM],-13%[8.59 µM]
COc1cc2nc(N3CCN(C(=O)C4COc5ccccc5O4)CC3)nc(N)c2cc1OC (stereo not given),-3%[17.8 µM],?
C#CCCOC(=O)N1C2=NC3=C(C(=O)N(Cc4ccc5c(c4)OCO5)C3=O)C3N(C)c4ccccc4[C@]23C[C@H]1CO (stereo not given in full),.,-23%[8.59 µM]
Cc1cc2oc(=O)cc(-c3ccccc3)c2c(C)c1-c1ccc(CO)cc1,11µM*,-11%
